Assay outcomes as filed in PubChem BioAssay.
Compounds with a hit are over-represented: about 3.3% of the library has one in this group of screens.
Casp6 inh: caspase-6 (human) enzyme inhibition | P55212 | purified caspase-6, Z-VEID-R110 cleavage fluorescence | inhibition, % at 12.5 µM | 350,000 tested, 0.53% active | AID 686996;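 active = mean inhibition across replicates at least about 35%, with every replicate also reaching that limit, limit read from the data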
GSIS activator: GLuc luminescence reporter in INS-1E cells, primary screen for activators of glucose-dependent secretion of insulin. INS-1E GLuc reporter insulin secretion, 2-3 h. activation, % at 16.6 µM. 370,000 tested, 0.61% active;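 active = lowest replicate activation of at least 40%, so every replicate reaches that level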
SIRT5 block: sirtuin-5 (human) deacylase inhibition. Purified SirT5, succinyl-peptide AMC, trypsin-coupled fluorescence. inhibition, % at 15 µM. 330,000 tested, 1.1% active; in the data active = inhibition above about 15%
FGF22 binding: binders of recombinant human FGF22 by thermal shift; Q9HCT0; SYPRO orange fluorescence; percent of sucrose octasulfate shift, DMSO zero; activity (Tm shift, normalised), % at 9.99 µM; 340,000 tested, 1.5% active;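 active = mean Tm shift, scaled 0 neutral to 100 positive control, at about 1.3% or above, every replicate too, limit read from the data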
ERAP1 inh: blocks human ERAP1 aminopeptidase activity. Q9NZ08. inhibition, % at 10.7 µM. recombinant ERAP1, Leu-AMC fluorescence, 60 min. 340,000 tested, 0.15% active;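 active = mean replicate inhibition of at least 30%, or all replicates individually reaching that 30% level; inactive = mean below 30% and not every replicate reaching it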
Target sequence (Q9NZ08 whole entry, looked up): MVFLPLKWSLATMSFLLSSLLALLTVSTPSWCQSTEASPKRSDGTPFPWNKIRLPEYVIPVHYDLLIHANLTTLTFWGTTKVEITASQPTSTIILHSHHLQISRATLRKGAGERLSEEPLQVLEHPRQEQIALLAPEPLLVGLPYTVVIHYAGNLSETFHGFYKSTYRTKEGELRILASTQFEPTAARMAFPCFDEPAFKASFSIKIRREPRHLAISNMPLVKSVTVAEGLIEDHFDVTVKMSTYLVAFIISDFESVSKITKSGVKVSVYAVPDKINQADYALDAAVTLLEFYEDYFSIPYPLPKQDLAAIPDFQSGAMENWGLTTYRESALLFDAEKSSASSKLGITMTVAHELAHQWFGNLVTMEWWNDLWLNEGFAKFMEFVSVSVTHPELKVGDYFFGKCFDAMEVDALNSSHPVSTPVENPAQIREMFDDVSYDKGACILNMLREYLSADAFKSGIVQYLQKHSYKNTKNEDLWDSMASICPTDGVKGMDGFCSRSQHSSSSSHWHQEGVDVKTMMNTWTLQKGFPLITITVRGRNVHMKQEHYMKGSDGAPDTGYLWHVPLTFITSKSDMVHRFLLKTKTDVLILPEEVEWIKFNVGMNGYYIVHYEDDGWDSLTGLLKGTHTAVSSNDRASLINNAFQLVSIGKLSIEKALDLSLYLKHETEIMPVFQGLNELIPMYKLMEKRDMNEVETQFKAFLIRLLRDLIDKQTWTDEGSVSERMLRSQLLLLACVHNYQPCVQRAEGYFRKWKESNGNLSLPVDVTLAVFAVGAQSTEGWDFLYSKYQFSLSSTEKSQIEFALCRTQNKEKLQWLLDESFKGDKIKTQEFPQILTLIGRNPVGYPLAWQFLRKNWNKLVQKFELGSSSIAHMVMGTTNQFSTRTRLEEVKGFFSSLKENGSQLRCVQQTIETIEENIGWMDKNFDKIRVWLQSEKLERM
A number is an active result; ! = not confirmed by another sample.

Screening NC1=NC(=O)C(=Cc2ccccc2)S1 returned Casp6 inh inactive, FGF22 binding inactive and ERAP1 inh inactive.
Screening C[C@@H]1CCCCO[C@@H](CN(C)C(=O)Nc2ccc(F)cc2)[C@@H](C)CN([C@H](C)CO)C(=O)c2cc(NC(=O)Nc3cccc4ccccc34)ccc2O1 returned Casp6 inh inactive, GSIS activator inactive, SIRT5 block inactive, FGF22 binding inactive and ERAP1 inh inactive.
Screening C/C(CC(=O)Nc1ccc(C)c(Cl)c1)=N\NC(=O)Cc1cnc(N)s1 returned Casp6 inh inactive, GSIS activator inactive, SIRT5 block inactive, FGF22 binding 43 and ERAP1 inh inactive.
S=C(NCCCN1CCOCC1)Nc1cccc(-c2nnc3n2CCCCC3)c1 was read as Casp6 inh inactive, GSIS activator inactive, SIRT5 block 16, FGF22 binding inactive and ERAP1 inh inactive.
`COc1ccc(NC(=O)[C@@H]2CCCN2C(=O)[C@@H]2Cc3ccccc3CN2C(=O)OC(C)(C)C)cc1` gave Casp6 inh inactive, GSIS activator inactive, SIRT5 block inactive, FGF22 binding inactive and ERAP1 inh inactive.
`CO[C@H]1CN(C)C(=O)c2ccc(NS(=O)(=O)c3ccc(Oc4ccccc4)cc3)cc2OC[C@H](C)NC[C@H]1C` gave Casp6 inh inactive, GSIS activator inactive, SIRT5 block inactive, FGF22 binding inactive and ERAP1 inh inactive.
For C/C=C/c1ccc([C@H]2[C@H]3CN(C(=O)Nc4ccc(OC)cc4)CC(=O)N3[C@H]2CO)cc1 the results were Casp6 inh inactive, GSIS activator inactive, SIRT5 block inactive and ERAP1 inh inactive.
`CSc1cc(-c2ccccc2)[nH]c(=O)c1C#N` gave Casp6 inh inactive, GSIS activator inactive, SIRT5 block inactive, FGF22 binding inactive and ERAP1 inh inactive.
`CC1=NN(c2ccc(C)c(C)c2)C(=O)/C1=C\C=C\c1ccc([N+](=O)[O-])o1` gave Casp6 inh 47, GSIS activator inactive, SIRT5 block inactive, FGF22 binding 43 and ERAP1 inh inactive.
Screening O=C(O)c1cc(-c2ccc(/C=C3\NC(=O)N(c4ccc(Cl)cc4)C3=O)o2)ccc1Cl returned Casp6 inh 40, GSIS activator inactive, SIRT5 block 20 and ERAP1 inh inactive.
`Fc1ccccc1-c1ccc(C2[C@H]3CNC[C@@H]2N3CC2CC2)cc1` (stereo partly specified) gave GSIS activator inactive.
`CCOc1ccc(N2CC(C(=O)NCC(=O)Nc3ccc(F)c(F)c3F)CC2=O)cc1` (stereo unspecified) gave Casp6 inh 44, GSIS activator inactive, SIRT5 block inactive, FGF22 binding inactive and ERAP1 inh inactive.
For CCCn1c(SCC(=O)N2CCCC2=O)nc2ccccc2c1=O the results were Casp6 inh inactive, GSIS activator 46, SIRT5 block inactive, FGF22 binding inactive and ERAP1 inh inactive.
`Cc1ccccc1OCCCN1CCC(C(O)(c2ccccc2)c2ccccc2)CC1` gave Casp6 inh inactive, FGF22 binding inactive and ERAP1 inh inactive.
O=C(NCc1ccccc1F)C1CC(=O)N(Cc2ccco2)C1 (stereo unspecified) was read as Casp6 inh inactive, FGF22 binding 44 and ERAP1 inh inactive.
For COc1ccc([Si](C)(C)[C@@H]2[C@@H](CCn3cc([C@H](O)c4ccccc4)nn3)O[C@]3(C(=O)N(C)c4ccccc43)[C@H]2C)cc1 the results were Casp6 inh inactive, SIRT5 block inactive, FGF22 binding inactive and ERAP1 inh inactive.
O=C1/C(=C/C=C/c2ccco2)SC(=S)N1NS(=O)(=O)c1ccccc1 was read as Casp6 inh 79, GSIS activator inactive, SIRT5 block 43, FGF22 binding inactive and ERAP1 inh inactive.
For CCOC(=O)C1CCN(C(=O)Cc2cccs2)CC1 the results were Casp6 inh inactive, GSIS activator inactive, SIRT5 block inactive and ERAP1 inh inactive.
C[C@@H](O)C#Cc1ccc2c(c1)O[C@H](CN(C)Cc1ccc(-c3ccccc3)cc1)[C@@H](C)CN([C@@H](C)CO)S2(=O)=O was read as Casp6 inh inactive, GSIS activator inactive, SIRT5 block 27, FGF22 binding inactive and ERAP1 inh inactive.
`CN1C(=O)c2cc(NC(=O)Nc3cccc(Cl)c3)ccc2OC[C@@H]2O[C@@H](CC(=O)NCCc3ccncc3)CC[C@H]21` gave Casp6 inh inactive, GSIS activator inactive, SIRT5 block inactive, FGF22 binding inactive and ERAP1 inh inactive.
`CCOC(=O)/C(C#N)=C1/C=C(C)c2ccccc2N1` gave Casp6 inh inactive, GSIS activator inactive, FGF22 binding 43 and ERAP1 inh inactive.
For CC(C)C(=O)Nc1ccc2c(c1)C(=O)N(C)[C@@H]1CC[C@H](CC(=O)NCc3ccc(F)cc3)O[C@H]1CO2 the results were Casp6 inh inactive, GSIS activator inactive, SIRT5 block inactive, FGF22 binding inactive and ERAP1 inh inactive.
`COCC(=O)Nc1ccc2c(c1)[C@@H]1C[C@H](CC(=O)NCc3cccc(F)c3)O[C@H](CO)[C@@H]1O2` gave Casp6 inh inactive, GSIS activator inactive, SIRT5 block inactive, FGF22 binding inactive and ERAP1 inh inactive.
COC(=O)NC1(C(F)(F)F)C(=O)Nc2c1c(=O)n(C)c(=O)n2C (stereo unspecified) was read as Casp6 inh inactive, SIRT5 block inactive, FGF22 binding 43 and ERAP1 inh inactive.
For CCOc1ccc(S(=O)(=O)Nc2ccc(C(=O)N/N=C/c3c(C)nn(-c4ccccc4)c3N3CCCC3)cc2)cc1 the results were Casp6 inh 62, GSIS activator inactive, SIRT5 block inactive, FGF22 binding inactive and ERAP1 inh inactive.
For CCCNC(=O)c1c(O)c2cccc3c2n(c1=O)CCC3 the results were Casp6 inh inactive, GSIS activator inactive, SIRT5 block inactive, FGF22 binding inactive and ERAP1 inh inactive.
For O=C(C1CCC1)N1CC2(C1)[C@H](c1ccccc1)[C@@H](CO)N2C(=O)c1ccccn1 the results were Casp6 inh inactive, GSIS activator inactive, SIRT5 block inactive, FGF22 binding inactive and ERAP1 inh inactive.
`COc1ccccc1C#Cc1ccc([C@H]2[C@H](CO)N3CCCCN(C(=O)C4CCCC4)C[C@@H]23)cc1` gave Casp6 inh inactive, SIRT5 block 17, FGF22 binding inactive and ERAP1 inh inactive.
Screening CC(Cl)c1cc(-c2ncc(C(F)(F)F)cc2Cl)no1 (stereo unspecified) returned Casp6 inh inactive, GSIS activator inactive, SIRT5 block inactive, FGF22 binding 44 and ERAP1 inh inactive.
`Cc1cccn2c(=O)c3cc(C(=O)NC4CCCC4)c(=N)n(CC4CCCO4)c3nc12` (stereo unspecified) gave Casp6 inh inactive, GSIS activator inactive, FGF22 binding inactive and ERAP1 inh inactive.
